Bioassay records as filed in PubChem BioAssay.
This is a sample that favours compounds with a hit; in the whole collection about 10% have one here.
GLS inhibitor = blocks human kidney-isoform glutaminase activity | O94925 | GLS enzymatic activity, qHTS titration | Potency, µM (highest dose often 45.5 µM), without a hit: at the highest dose activity change, negative = inhibition, usual class: inhibitors | actives 0.21% (n = 410,000) | AID 624170; further: on the % scale 0 is the no-effect control and ±100 the full control effect
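Two-point fluorescence kinetic (t0, 30 min RT) for hKGA; glutamate detected via glutamate oxidase–HRP–Amplex Red. Substrate: 1 mM L-glutamine solution; buffer 45 mM KH2PO4, pH 8.2.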
HP1b binding inh = blocks HP1-beta chromodomain binding to methylated histone tails | P83916 | AlphaScreen HP1-beta / biotin-H3K9me3 peptide binding | Potency, µM (series often up to 114 µM), inactives show at the top dose activity change, negative = inhibition, most hits filed as inhibitors | actives 0.56% (n = 390,000) | AID 540317; further: nearly all actives have a fitted effect of over 70% in size
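Compound inhibition of the preformed complex between 50 nM HP1-beta and 50 nM biotinylated H3K9me3 peptide was read by AlphaScreen. Buffer was PBS pH 7.4 with 0.01% Tween-20. Incubations ran 30 min at room temperature, with 10 ug/mL donor/acceptor beads.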
BAZ2B block = blocks human BAZ2B | actives 4.4% (n = 360,000) | Potency, µM (top dose mostly 114 µM), for inactives: at the top dose activity change, negative = inhibition, most hits filed as inhibitors | AlphaScreen BAZ2B-H3K14Ac peptide displacement | Q9UIF8; further: on the % scale 0 is the no-effect control and ±100 the full control effect; nearly all actives have a fitted effect of over 60% in size
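Complex of BAZ2B and biotin-H3K14Ac (50 nM apiece) forms over 30 min at RT, then faces library compounds up to 110 uM for another 30 min; AlphaScreen beads added, 20 min dark incubation, luminescence read.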
JMJD2A Tudor = JMJD2A Tudor domain (human) inhibition; O75164; AlphaScreen JMJD2A-Tudor / H3K4me3 peptide binding; Potency, µM (titrated, usually from 114 µM), without a hit: at the highest dose activity change, negative = inhibition, actives largely listed as inhibitors; actives 4.4% (n = 390,000); further: on the % scale 0 is the no-effect control and ±100 the full control effect; nearly all actives have a fitted effect of over 50% in size
G9a block = G9a (human) methyltransferase inhibition. G9a H3K9 monomethylation, AlphaScreen, 2 h. Potency, µM (titrated, usually from 102 µM), inactives show at the top dose activity, negative = inhibition, usual class: inhibitors. actives 8.8% (n = 350,000); further: on the % scale 0 is the no-effect control and ±100 the full control effect; nearly all actives have a fitted effect of over 75% in size
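Enzyme 20 nM + cpd, 15 min RT; add b-H3K9 pep 500 nM / SAM 20 uM; 2 h RT; anti-H3K9me1 Ab 0.5 ug/mL + SA donor / anti-rabbit acceptor beads 20 ug/mL each, 10 min; AlphaScreen read.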
L3MBTL1 inh = blocks human L3MBTL1. Q9Y468. AlphaScreen L3MBTL1–H3K9me1 peptide binding. Potency, µM (series often up to 57.1 µM), without a hit: at the highest dose activity, negative = inhibition, hits mostly inhibitors. actives 0.66% (n = 230,000). AID 485360; further: on the % scale 0 is the no-effect control and ±100 the full control effect; nearly all actives have a fitted effect of over 60% in size
Target sequence (Q9Y468 whole entry, looked up): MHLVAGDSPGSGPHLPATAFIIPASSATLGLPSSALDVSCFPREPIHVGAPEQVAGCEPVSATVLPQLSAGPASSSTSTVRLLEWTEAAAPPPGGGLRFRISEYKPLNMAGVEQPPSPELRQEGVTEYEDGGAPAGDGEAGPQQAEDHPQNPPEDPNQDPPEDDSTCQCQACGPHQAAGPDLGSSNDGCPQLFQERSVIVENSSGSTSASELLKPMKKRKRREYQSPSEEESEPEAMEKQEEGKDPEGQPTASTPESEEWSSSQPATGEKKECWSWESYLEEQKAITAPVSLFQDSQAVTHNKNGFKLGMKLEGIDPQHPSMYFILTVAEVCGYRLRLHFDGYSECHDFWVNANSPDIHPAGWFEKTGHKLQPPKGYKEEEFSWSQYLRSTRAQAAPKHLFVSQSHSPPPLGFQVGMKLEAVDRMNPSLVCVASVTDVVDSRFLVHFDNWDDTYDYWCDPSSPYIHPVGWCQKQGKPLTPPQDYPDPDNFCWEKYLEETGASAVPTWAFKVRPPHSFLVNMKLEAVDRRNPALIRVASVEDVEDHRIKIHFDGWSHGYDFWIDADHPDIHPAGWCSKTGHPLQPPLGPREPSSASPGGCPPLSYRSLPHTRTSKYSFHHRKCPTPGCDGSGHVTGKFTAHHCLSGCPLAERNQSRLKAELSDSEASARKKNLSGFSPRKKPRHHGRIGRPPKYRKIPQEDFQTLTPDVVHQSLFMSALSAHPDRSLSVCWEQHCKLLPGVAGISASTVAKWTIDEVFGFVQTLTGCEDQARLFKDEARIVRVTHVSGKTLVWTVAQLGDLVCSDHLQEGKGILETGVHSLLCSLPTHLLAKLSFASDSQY
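AlphaScreen proximity signal between nickel-chelate acceptor and streptavidin donor beads (final 10 ug/mL) reports binding of 50 nM L3MBTL1 to 75 nM biotin-H3 K9me1 peptide; complex incubated with compounds 30 min at room temperature; cefsulodin titration as control.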
An asterisk follows results filed as active; ? = inconclusive; . = no result shown; [ ] = remark or other dose. The call rests on the fitted dose curve; in most records, active means well fitted curve in the direction sought with a large enough effect; inconclusive means small, poorly fitted or top-dose-only effect, or another doubt; inactive means no such curve, though single readings can be large; an effect the other way counts as inactive or inconclusive. Potency means the concentration at half of the fitted maximal effect.

SMILES	GLS inhibitor	HP1b binding inh	BAZ2B block	JMJD2A Tudor	G9a block	L3MBTL1 inh
CN(C)c1ccc(C(=O)OCC(=O)Nc2ccc(S(N)(=O)=O)cc2)cc1	-2%	?	.	56µM*	?	4%
CCOC(=O)c1c(NC(=O)C2CCCO2)sc(C(=O)OC(C)(C)C)c1C (stereo unspecified)	-16%	?	6%	?	3.5µM*	.
CC1CN(C(=O)/C=C/c2cccc([N+](=O)[O-])c2)CC(C)O1 (stereo unspecified)	0%	20%	.	0%	.	.
CC1(C)OC(=O)C(=Cc2ccc(-c3ccc(Cl)c(C(=O)O)c3)o2)C(=O)O1	?	19%	79µM*	?	14µM*	6.3µM*
Cc1ccc(N2C(=O)CC(N(O)C3CC(=O)N(c4ccc(C)cc4)C3=O)C2=O)cc1 (stereo unspecified)	28%	9%	-18%	-34%	?	-4%
O=[N+]([O-])c1ccc(O)c(C=Nc2ccc3c(c2)OCCO3)c1	8%	23%	-32%	-15%	-22%[59 µM]	-1%
C=CCOc1ccccc1CN1CCSCC1	16%	?	56µM*	6.3µM*	?	-4%
CC(C)(C)N1NC2(CCCCC2)NC1=S	?	3%	?	18µM*	?	0%
Clc1ccc(N2CCN(/N=C/c3ccncc3)CC2)cc1	-1%	10%	-19%	-18%	-29%	-7%
O=C(CC1SC(=O)N(c2ccccc2)C1=O)Nc1ccc(Cl)cc1 (stereo unspecified)	11µM*	10%	-36%	-23%	45µM*	-2%
C#CCOc1ccc(Cl)cc1/C=C1/C(=O)ON=C1C	-3%	15%	?	35µM*	32µM*	.
COc1cc2cccc(OC)c(=O)c2c(OC)c1OC	8%	22%	-17%	-7%	50µM*	-5%
Cc1c(Cl)cccc1NC(=O)CNc1cccc(C(F)(F)F)c1	-5%	33%	7%	-17%	71µM*	7%
COc1ccc(-c2nnc(SCC(=O)NC3CCCC3)n2C)cc1	-9%	32%	-2%	9%	?	.
COc1cccc(C(=O)Nc2cccc(-c3nc4ncccn4c3C)c2)c1	-10%	16%[57 µM]	-37%	-6%	1%[59 µM]	.
O=c1[nH]c2ccccc2c(O)c1O	5.6µM*	?	2%	50µM*	0.71µM*	6%
Cc1nn(-c2ccccc2)c(C)c1/C=N/Nc1nc2ccccc2[nH]1	15%	?	?	56µM*	?	-16%
Cc1ccc(CSCCC(=O)NCc2ccc(F)cc2Cl)cc1	-8%	41%	20%	5%	-2%[59 µM]	.
CC1CCCC2(C1)NC(=S)c1c(sc3c1CCCC3)N2 (stereo unspecified)	-3%	?	?	79µM*	8.9µM*	.
CCCCOc1ccc2c(c1)C(=O)c1cc(O)ccc1-2	-13%	45µM*	35µM*	28µM*	32µM*	?
Cc1cccc(-n2c(O)c(C=Nc3cc(O)ccc3C)c3ccccc3c2=O)n1	?	-30%	-24%	?	7%	-7%
COc1ccc(C(=O)Nc2cc3cc(Cl)ccc3oc2=O)cc1OC	-10%	19%	0%	-11%	-3%[59 µM]	.
CCOC(=O)c1c(NC(=O)C2CCCO2)sc(C)c1C (stereo unspecified)	12%	18%	-4%	-16%	-1%	17%
Cc1ccc(NC(=O)c2oc3ccccc3c2NC(=O)c2ccc(F)c(F)c2)cc1	-2%	67%	1%	-2%	17%[59 µM]	.
